# Assay results as given in PubChem BioAssay AID618 (Sanford-Burnham Center for Chemical Genomics, 2007).
# Screen size: about 87,000 compounds; about 540 (0.62%) were called active. The sample holds actives, similar compounds and a random draw of the others, so the mix is not that of the screen. The rule behind the calls is not given here. Results with a measured potency or affinity are listed apart.
# Assay: inhibitors of MT1-MMP promoter transcription, cell-based, luciferase reporter, luminescence (AID 618);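 note: actives suppress MT1-MMP promoter-driven transcription so potencies describe inhibitors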
# Conditions: MT1-MMP promoter luciferase reporter cells
row,SMILES,outcome
1,Cc1nnc(SCC(=O)Nc2cc(C(F)(F)F)ccc2N2CCOCC2)o1,inactive
2,COc1ccc(C(=O)Nn2c(SCC(=O)c3ccc(Cl)cc3)nc3ccccc3c2=O)cc1,inactive
3,CCOC(=O)N1CCC(NC(=O)c2ccc3c(c2)sc2nc(-c4cccc(OC)c4)cn23)CC1,inactive
4,COc1cccc(-n2nnc3c(=O)n(Cc4c(F)cccc4Cl)cnc32)c1,inactive
5,Cc1csc(-c2coc3cc(O)cc(C)c3c2=O)n1,inactive
6,Cc1ccc(NC(=O)CSc2nnc(Cn3cnc4ccccc43)o2)c(C)c1,inactive
7,CCc1ccc(-c2nc(-c3ccncc3)no2)cc1,inactive
8,c1ccc(CN2CCN(c3nc4ccccc4c4ccccc34)CC2)cc1,inactive
9,CCC(=O)Nc1ccc(NC(=O)c2ccccn2)cn1,inactive
10,Cc1ccc(-n2ncc3c(NCCCOC(C)C)ncnc32)c(C)c1,inactive
11,CCCC(=O)Nc1nnc(-c2cccc(OCC)c2)s1,inactive
12,NS(=O)(=O)c1ccc(CNC(=O)C2CCCCC2)cc1,inactive
13,Oc1c(CN2CCOCC2)cc(COCc2ccccc2)c2cccnc12,inactive
14,Cc1cc(N2CCCC2=O)cc(C)c1S(=O)(=O)NCCOc1ccc(C(C)(C)C)cc1,inactive
15,COc1ccc(CN2CC(C(=O)NCc3cccc(OC)c3)CC2=O)cc1 (stereo not drawn),inactive
16,CC(C)C(=O)Nc1ccc2oc(-c3cc(F)c(F)cc3Cl)nc2c1,inactive
17,CNS(=O)(=O)c1ccc(Oc2ccc(S(=O)(=O)NC)cc2)cc1,inactive
18,COC(=O)c1sc(S(=O)(=O)NCc2cccs2)c(C(=O)OC)c1C,inactive
19,Cc1cc(N)n2nc(C)c(-c3ccccc3)c2n1,inactive
20,CN(C)c1ccc(NC(=O)CN2CCC(C(=O)c3ccc(F)cc3)CC2)cc1,inactive
21,CC(C)(C)NC(=O)CC(c1ccccc1)c1ccccc1O (stereo not drawn),inactive
22,COc1ccc(-c2nnc3ccc(SCC(=O)N4CCCC4)nn23)cc1,inactive
23,Cc1cc(C(=O)Cn2nnc(-c3ccc(Cl)cc3)n2)c(C)n1CC1CCCO1 (stereo not drawn),inactive
24,O=C(NC1CCCCC1)N(CCN1CCOCC1)Cc1cc2cc3c(cc2[nH]c1=O)OCCO3,inactive
25,C=CCc1c(C)nc(SC)nc1Nc1ccc(C(C)=O)cc1,inactive
26,CC(=O)N(CCc1ccccc1C)Cc1cc2cc3c(cc2[nH]c1=O)OCO3,inactive

row,SMILES,outcome
1,N#Cc1c(/N=C/c2cccs2)sc2c1CCCCC2,active
2,Cc1onc(-c2c(F)cccc2Cl)c1C(=O)OCn1nnc2ccccc2c1=O,inactive
3,O=[N+]([O-])/C(C(Cl)=C(Cl)Cl)=C(\Nc1ccc(F)cc1)n1cncn1,inactive
4,COCCn1c(-c2ccccc2F)n[nH]c1=S,inactive
5,COCCn1nnnc1C(c1ccc(OC)cc1OC)N1CCN(c2ccccc2F)CC1 (stereo not drawn),inactive
6,NC(=O)c1cc(Cl)cn(-c2ccccc2)c1=O,inactive
7,O=C(Nc1ccc(N2CCCCC2)cc1)c1cccnc1,inactive
8,NC(=O)c1cnn2c(C(F)(F)F)cc(-c3ccc(F)cc3)nc12,inactive
9,CCOc1ccc(OCc2ccc(C(=O)NCc3cccnc3)o2)cc1,inactive
10,CC(=O)c1ccc(Oc2cc(C)nc(-n3nc(C)cc3C)n2)cc1,active
11,COc1ccccc1NC(=O)C1C2CCCCC21 (stereo not drawn),inactive
12,Oc1ccc(/C=C/c2cc(O)cc(O)c2)cc1,active
13,CC(=O)N1CCn2c3c(c(=O)c4cc(C)ccc42)CCC31 (stereo not drawn),inactive
14,CC(=O)Nc1ccc(OCC(=O)c2ccc(C)cc2C)cc1,inactive
15,CC1CC(C)CN(c2oc(-c3ccco3)nc2C#N)C1 (stereo not drawn),inactive
16,COc1ccc(-c2nc(-c3ccncc3)no2)cc1OC,inactive
17,CN(C)CC(=O)c1c[nH]c2ccccc12,inactive
18,COc1ccc(-c2noc(CCC(=O)Nc3nc4ccccc4s3)n2)cc1,inactive
19,O=C(Cc1cccs1)NCc1cccs1,inactive
20,CC(=O)c1ccc(Oc2cc(C)nc(NCc3ccccc3)n2)cc1,inactive
21,COc1cccc(-c2noc(-c3cccnc3)n2)c1,inactive
22,O=C1C/C(=C/NCc2ccccc2)C(=O)N1,inactive
23,CCOC(=O)C1=C(C)N(Cc2ccccc2)C(=O)NC1c1ccc(OC)cc1 (stereo not drawn),inactive
24,c1cc(-c2nc3ccccc3o2)nc(-c2nc3ccccc3o2)c1,inactive
25,Cc1cc(NCCCN2CCOCC2)n2ncc(-c3ccccc3)c2n1,inactive
26,CCOC(=O)CSc1nc(C)c2ccc(C)cc2n1,inactive

row,SMILES,outcome
1,COc1ccccc1Oc1ccc2c(c1)C(=O)N(c1cccc(O)c1)C2=O,inactive
2,CCCCC(=O)Nc1ccc2oc(-c3ccncc3)nc2c1,inactive
3,Cc1ccc(C(=O)N/N=C/c2sc(=O)n(Cc3cccc(C(=O)O)c3)c2Cl)cc1,inactive
4,Cc1ccc2[nH]c(=O)c(-c3noc(C(C)C)n3)cc2c1,inactive
5,COc1ccc(C(=O)C(CN2CCOCC2)c2ccccc2)cc1 (stereo not drawn),inactive
6,CCCCCCSC1=C(C#N)C(c2ccc(C)o2)CC(=O)N1 (stereo not drawn),inactive
7,Cc1cc(OC(=O)c2ccco2)c2c(C)cc(=O)oc2c1,inactive
8,COc1ccc(CNc2nc3ccccc3n2CCN2CCOCC2)cc1,inactive
9,COc1ccc2c(c1)CC/C(=C\Nc1ccc3c(c1)OCO3)C2=O,inactive
10,O=C(CCCO)c1ccc2c(c1)OCCO2,inactive
11,Cc1ccc2cc3c(N)c(C(=O)N4CCOCC4)sc3nc2c1,inactive
12,O=C(Nc1ccc2c(c1)OCO2)c1cncc(Br)c1,inactive
13,Cc1cc2c(N)cccc2nn1,inactive
14,COC(=O)c1ccccc1S(=O)(=O)Nc1ccc(OC)nc1,inactive
15,Cn1cccc1C(=O)OCc1csc(-c2ccccc2)n1,inactive
16,O=C(O)CSC1CC(=O)N(c2ccc(Cl)c(Cl)c2)C1=O (stereo not drawn),inactive
17,COc1oc(-c2ccc(Cl)cc2)nc1C(F)(F)F,inactive
18,Cc1ccc(S(=O)(=O)Nc2ccnc3ccccc23)cc1,inactive
19,Clc1ccc(OCc2nc(-c3ccccn3)no2)c(Br)c1,inactive
20,COc1ccc(NC(=O)c2cc(CN3C(=O)c4ccccc4C3=O)ccc2OC)cn1,inactive
21,CN(C)c1ncc(C2=C(Cl)C(=O)C(N3CCCC3)=C(Cl)C2=O)s1,inactive
22,CC(C)(/C=N/O)/[N+]([O-])=C/c1ccco1,inactive
23,Cc1cc(C)n(-c2ccc(C(=O)OCc3nnc(-c4ccccc4)o3)cc2)n1,inactive
24,CCOC(=O)c1c(COC(=O)c2ccco2)nc2ccccc2[n+]1[O-],inactive
25,COc1cccc(C=Nc2cc(C)on2)c1O,inactive
26,COc1cc(C2C(C#N)=C(N)Oc3cc(N(C)C)ccc32)cc2c1OCO2 (stereo not drawn),active
